In PubChem BioAssay (NCATS):
A number with no mark means an inactive call. Results filed as inconclusive are left out. Calls of active or inactive are those of the source. Calls follow the shape of the dose curve; as a rule, active = well fitted curve in the direction sought with a large enough effect; inconclusive = small, poorly fitted or top-dose-only effect, or another doubt; inactive = no such curve, though single readings can be large; an effect the other way counts as inactive or inconclusive. Residues, ends and D or L forms follow the SMILES beside them.

Key:
[1] = molecular target: Calcium and integrin-binding protein 1 (Homo sapiens) (UniProt Q99828); assay: Primary qHTS for Identification of Calcium Integrin Binding Protein 1 (CIB1) Competitor (AID 1508620);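 also: GST tagged CIB1 binding a fluorescein labelled alphaIIb integrin peptide tracer; top concentration of the series differs between compounds; % is scaled to controls: 0 for no effect and ±100 for the full control effect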
Calcium and integrin-binding protein 1 (Homo sapiens), sequence (Q99828 whole entry, looked up): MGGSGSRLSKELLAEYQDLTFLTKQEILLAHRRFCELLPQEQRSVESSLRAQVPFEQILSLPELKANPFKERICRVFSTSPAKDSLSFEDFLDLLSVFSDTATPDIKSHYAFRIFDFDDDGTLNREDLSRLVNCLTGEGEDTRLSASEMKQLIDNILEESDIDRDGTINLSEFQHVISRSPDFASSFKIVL
How it was run: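 Fluorescence polarization competition: GST-tagged CIB1 (1 uM final) preincubated with compound 15 min at room temperature, then FITC-labelled alphaIIb peptide (100 nM final) added. After 15 min at room temperature, polarization read at Ex 480/Em 540.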

[2] = molecular target: Ubiquitin carboxyl-terminal hydrolase 2 (Homo sapiens) (UniProt O75604); assay: qHTS for Inhibitors of Ubiquitin-specific Protease USP2a Using CHOP2 as the Reporter: K484 Substrate (AID 652173);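 also: cleavage of internally quenched K48 di-ubiquitin substrate measured as rising fluorescence over time; potency is read from the fitted curve at half-maximal effect; nearly all actives have a fitted effect of over 70% in size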
Ubiquitin carboxyl-terminal hydrolase 2 (Homo sapiens), sequence (O75604 whole entry, looked up): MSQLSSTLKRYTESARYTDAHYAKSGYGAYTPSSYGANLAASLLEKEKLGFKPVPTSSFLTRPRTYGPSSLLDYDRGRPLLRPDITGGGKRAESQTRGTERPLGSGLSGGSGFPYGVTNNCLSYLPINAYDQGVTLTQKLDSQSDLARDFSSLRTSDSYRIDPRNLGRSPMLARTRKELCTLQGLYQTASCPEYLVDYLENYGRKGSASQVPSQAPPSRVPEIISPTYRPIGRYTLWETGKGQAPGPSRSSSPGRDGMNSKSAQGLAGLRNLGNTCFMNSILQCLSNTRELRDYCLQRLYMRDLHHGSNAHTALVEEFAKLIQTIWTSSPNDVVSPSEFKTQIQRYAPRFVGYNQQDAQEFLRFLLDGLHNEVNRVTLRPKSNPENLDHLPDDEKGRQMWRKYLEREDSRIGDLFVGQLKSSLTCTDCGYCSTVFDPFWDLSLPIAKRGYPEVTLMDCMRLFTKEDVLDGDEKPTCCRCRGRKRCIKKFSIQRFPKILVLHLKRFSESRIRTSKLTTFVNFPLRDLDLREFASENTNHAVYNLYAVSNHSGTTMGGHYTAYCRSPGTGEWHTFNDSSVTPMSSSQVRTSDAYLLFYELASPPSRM
How it was run: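 USP2 (dispensed at 5 nM) was pinned with compounds, then DiUb K48 internally quenched fluorescent substrate (dispensed at 100 nM) was added. The buffer was 20 mM Tris pH 8, 2 mM beta-mercaptoethanol and 0.05% CHAPS. Cleavage was read kinetically as rising fluorescence, Ex 525/Em 598.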

[3] = Cell Viability qHTS for small molecule stabilizers of the endoplasmic reticulum resident proteome (AID 1508629); settings: cell viability counter-screen, 100 nM thapsigargin for final 4 h;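 also: compound exposure about 46 h in total before the viability read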; also: potency is read from the fitted curve at half-maximal effect;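 as to max response: human SH-SY5Y neuroblastoma cells carrying the GLuc-SERCaMP reporter; % is scaled to controls: 0 for no effect and ±100 for the full control effect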
[4] = Confirmation and Secondary Assay for Modulators of Hemoglobin Beta Chain Splicing at IVS2 705 locus (AID 930);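 also: HeLa cells stably expressing the EGFP-705 splicing reporter; GFP fluorescence per well restored by corrected splicing of the IVS2-705 intron in EGFP; series mostly up to about 46 µM; % of control where 0% means no effect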
How it was run: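 HeLa EGFP-705 reporter; 500 cells/well, o/n 37C 5% CO2; cpd 2 d; 488 ex/500-520 em laser scan; total peak GFP intensity/well. Ref: 500 nM […] antisense PNA.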

[5] = molecular target: Cytochrome P450 2C9 (Homo sapiens) (UniProt P11712); assay: qHTS Assay for Inhibitors and Substrates of Cytochrome P450 2C9 (AID 883); also: nearly all actives have a fitted effect of over 60% in size; also: potency is read from the fitted curve at half-maximal effect; as to activity change, negative = inhibition: % is scaled to controls: 0 for no effect and ±100 for the full control effect
Cytochrome P450 2C9 (Homo sapiens), sequence (P11712 whole entry, looked up): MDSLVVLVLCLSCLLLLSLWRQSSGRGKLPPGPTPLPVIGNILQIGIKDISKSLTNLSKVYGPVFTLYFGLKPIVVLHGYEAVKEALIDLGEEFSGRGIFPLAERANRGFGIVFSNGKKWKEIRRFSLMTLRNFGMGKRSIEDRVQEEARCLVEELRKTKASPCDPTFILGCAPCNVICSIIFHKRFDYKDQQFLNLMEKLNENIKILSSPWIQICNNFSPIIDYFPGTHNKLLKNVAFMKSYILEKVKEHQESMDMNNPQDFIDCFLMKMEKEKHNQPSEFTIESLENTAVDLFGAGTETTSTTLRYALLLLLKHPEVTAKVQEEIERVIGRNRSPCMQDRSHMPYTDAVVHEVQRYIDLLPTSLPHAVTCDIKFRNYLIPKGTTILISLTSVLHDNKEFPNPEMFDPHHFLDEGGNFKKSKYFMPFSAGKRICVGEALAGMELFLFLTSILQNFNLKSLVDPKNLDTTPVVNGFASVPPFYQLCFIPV
How it was run: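 10nM CYP2C9 + 100uM Luciferin-H (=KM), 25mM KPO4; cpd 10 min 37C; NADPH regen, 60 min 37C; stop/detect with P450 Glo-Buffer 20 min; luminescence. Norm. to 57uM sulphaphenazole as full inhibition.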

[6] = molecular target: Rap guanine nucleotide exchange factor 3 (Homo sapiens) (UniProt O95398); assay: Confirmatory qHTS for agonist of cAMP-regulated guanine nucleotide exchange factor 3 (EPAC1) (AID 1645881);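 also: EPAC1 catalysed release of BODIPY-GDP from Rap1B seen as fluorescence loss; 100% = effect of cAMP agonist control; nearly all actives have a fitted effect of over 75% in size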
Rap guanine nucleotide exchange factor 3 (Homo sapiens), sequence (O95398 whole entry, looked up): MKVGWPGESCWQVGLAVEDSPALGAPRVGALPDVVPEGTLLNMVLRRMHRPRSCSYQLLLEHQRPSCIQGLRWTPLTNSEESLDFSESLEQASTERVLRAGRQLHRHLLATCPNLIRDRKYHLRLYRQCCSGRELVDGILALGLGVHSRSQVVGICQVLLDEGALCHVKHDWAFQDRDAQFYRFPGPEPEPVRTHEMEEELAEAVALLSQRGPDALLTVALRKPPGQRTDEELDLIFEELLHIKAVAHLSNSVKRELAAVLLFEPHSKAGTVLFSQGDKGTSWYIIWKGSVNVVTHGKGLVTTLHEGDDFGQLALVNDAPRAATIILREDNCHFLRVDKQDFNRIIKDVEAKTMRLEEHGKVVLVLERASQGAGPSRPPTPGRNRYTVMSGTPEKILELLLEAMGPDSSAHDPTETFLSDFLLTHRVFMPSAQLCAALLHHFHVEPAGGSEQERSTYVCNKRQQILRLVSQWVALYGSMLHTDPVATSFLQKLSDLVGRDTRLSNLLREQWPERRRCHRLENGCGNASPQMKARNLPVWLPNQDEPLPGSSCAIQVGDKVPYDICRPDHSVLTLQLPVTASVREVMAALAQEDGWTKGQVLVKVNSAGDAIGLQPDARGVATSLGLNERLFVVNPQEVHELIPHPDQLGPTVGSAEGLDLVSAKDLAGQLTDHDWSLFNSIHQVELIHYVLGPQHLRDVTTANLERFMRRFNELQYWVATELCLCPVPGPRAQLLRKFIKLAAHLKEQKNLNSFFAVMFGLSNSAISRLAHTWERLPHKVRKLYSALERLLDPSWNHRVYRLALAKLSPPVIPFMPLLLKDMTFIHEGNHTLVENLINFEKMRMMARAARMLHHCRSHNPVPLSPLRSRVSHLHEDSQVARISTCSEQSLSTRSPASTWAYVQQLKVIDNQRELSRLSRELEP

[7] = molecular target: Rap guanine nucleotide exchange factor 4 (Homo sapiens) (UniProt Q8WZA2); assay: Confirmatory qHTS for agonist of cAMP-regulated guanine nucleotide exchange factor 4 (EPAC2) (AID 1645884);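 also: nucleotide exchange releases bodipy-GDP from Rap1 and this lowers its fluorescence; % is scaled to controls: 0 for no effect and ±100 for the full control effect; nearly all actives have a fitted effect of over 65% in size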
Rap guanine nucleotide exchange factor 4 (Homo sapiens), sequence (Q8WZA2 whole entry, looked up): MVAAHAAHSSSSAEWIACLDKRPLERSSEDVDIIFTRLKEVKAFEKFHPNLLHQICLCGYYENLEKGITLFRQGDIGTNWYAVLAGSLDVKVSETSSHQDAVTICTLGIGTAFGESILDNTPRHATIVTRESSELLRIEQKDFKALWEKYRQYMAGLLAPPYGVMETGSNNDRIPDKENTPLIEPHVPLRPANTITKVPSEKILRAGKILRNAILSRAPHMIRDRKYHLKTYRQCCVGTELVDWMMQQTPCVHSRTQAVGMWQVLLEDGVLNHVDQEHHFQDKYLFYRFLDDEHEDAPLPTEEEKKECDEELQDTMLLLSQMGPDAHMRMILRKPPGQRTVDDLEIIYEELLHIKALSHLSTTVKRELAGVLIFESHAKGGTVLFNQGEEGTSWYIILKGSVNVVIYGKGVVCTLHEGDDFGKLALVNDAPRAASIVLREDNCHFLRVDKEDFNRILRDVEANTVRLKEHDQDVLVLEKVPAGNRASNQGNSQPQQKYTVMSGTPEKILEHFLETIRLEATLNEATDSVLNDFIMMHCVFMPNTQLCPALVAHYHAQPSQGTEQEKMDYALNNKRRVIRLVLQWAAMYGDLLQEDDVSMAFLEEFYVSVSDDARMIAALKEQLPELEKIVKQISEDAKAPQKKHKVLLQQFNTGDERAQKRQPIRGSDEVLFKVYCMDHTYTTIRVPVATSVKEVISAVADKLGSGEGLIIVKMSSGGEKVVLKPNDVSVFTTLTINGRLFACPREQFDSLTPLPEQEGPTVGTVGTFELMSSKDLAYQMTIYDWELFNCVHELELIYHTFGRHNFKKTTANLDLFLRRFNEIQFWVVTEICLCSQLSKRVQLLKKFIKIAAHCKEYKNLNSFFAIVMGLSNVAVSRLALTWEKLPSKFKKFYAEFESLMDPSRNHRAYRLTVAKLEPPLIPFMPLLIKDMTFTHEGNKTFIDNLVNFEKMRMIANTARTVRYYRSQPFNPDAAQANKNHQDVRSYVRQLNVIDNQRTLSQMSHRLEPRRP

[8] = molecular target: Cytochrome P450 2D6 (Homo sapiens) (UniProt P10635); assay: qHTS Assay for Inhibitors and Substrates of Cytochrome P450 2D6 (AID 891); also: potency is read from the fitted curve at half-maximal effect; nearly all actives have a fitted effect of over 60% in size
Cytochrome P450 2D6 (Homo sapiens), sequence (P10635 whole entry, looked up): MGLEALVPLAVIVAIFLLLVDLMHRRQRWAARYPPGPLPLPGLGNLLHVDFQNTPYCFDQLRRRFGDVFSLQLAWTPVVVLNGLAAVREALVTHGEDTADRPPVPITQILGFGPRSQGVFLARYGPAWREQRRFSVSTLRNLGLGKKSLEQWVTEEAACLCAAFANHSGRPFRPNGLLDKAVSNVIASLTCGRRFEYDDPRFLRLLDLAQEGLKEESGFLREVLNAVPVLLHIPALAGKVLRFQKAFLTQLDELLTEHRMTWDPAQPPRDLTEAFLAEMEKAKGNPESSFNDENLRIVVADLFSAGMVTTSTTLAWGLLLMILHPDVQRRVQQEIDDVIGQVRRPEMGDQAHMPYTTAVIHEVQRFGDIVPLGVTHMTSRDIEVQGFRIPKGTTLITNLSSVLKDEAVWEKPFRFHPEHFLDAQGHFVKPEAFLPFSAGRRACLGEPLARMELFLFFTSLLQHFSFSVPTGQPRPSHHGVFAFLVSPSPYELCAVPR
How it was run: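 Human CYP2D6 (5 nM) with 30 uM Luciferin-ME EGE (at Km) in 100 mM KPO4, compound preincubated 10 min, then NADPH regeneration system for 60 min at room temperature. Luciferin read by luminescence; normalized to 1.43 uM quinidine.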

[9] = molecular target: Cytochrome P450 2C19 (Homo sapiens) (UniProt P33261); assay: qHTS Assay for Inhibitors and Substrates of Cytochrome P450 2C19 (AID 899); also: nearly all actives have a fitted effect of over 60% in size; also: potency is read from the fitted curve at half-maximal effect
Cytochrome P450 2C19 (Homo sapiens), sequence (P33261 whole entry, looked up): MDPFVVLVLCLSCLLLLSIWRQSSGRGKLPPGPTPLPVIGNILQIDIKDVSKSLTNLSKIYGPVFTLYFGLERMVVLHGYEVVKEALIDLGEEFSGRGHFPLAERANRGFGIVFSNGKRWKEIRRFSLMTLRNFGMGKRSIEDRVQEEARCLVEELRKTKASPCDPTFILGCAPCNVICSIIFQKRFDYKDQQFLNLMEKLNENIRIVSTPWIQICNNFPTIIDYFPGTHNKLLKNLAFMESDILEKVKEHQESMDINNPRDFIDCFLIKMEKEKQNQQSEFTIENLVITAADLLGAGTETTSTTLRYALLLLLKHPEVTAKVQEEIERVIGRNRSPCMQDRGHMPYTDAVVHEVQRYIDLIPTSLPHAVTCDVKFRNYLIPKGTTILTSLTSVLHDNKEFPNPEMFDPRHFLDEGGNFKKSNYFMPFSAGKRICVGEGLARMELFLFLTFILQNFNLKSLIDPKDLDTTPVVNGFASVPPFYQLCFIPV
How it was run: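 Luminescent read-out of luciferin formed from Luciferin-H EGE (10uM, equal to KM). Enzyme 5nM in 50mM KPO4; compound added, 10 min at 37C, then NADPH regenerating system for 60 min at 37C. Full inhibition defined by 57uM ketoconazole.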

## Cc1nc(NC2CCCCC2)c2nc(-c3ccccc3)n(CC3CCN(C)CC3)c2n1
[1]
  Potency: inactive

## Cc1ccc(S(=O)(=O)Nc2ccc(C)cc2C(=O)Nc2nc(-c3ccccc3)cs2)cc1
[2]
  Potency: 1.93 µM (active)
[1]
  Potency: inactive

## Cc1nc2cnc(N3CCNCC3)nc2n(Cc2cccs2)c1=O
[3]
  max response: 3.08%

## CCCn1c(-c2ccc(F)cc2)nc2c(NCCCCN(C)C)nc(C)nc21
[1]
  Potency: inactive

## CC[C@H](C)[C@H](NC(=O)[C@H](CC(=O)O)NC(=O)[C@H](CC(N)=O)NC(=O)[C@@H](NC(=O)[C@H](CCCNC(=N)N)NC(=O)[C@@H](NC(=O)[C@@H](NC(=O)[C@@H](NC(=O)[C@@H](NC(=O)[C@H](CCCCN)NC(=O)[C@@H](NC(=O)[C@H](CC(C)C)NC(=O)[C@@H](NC(=O)[C@H](CCCCN)NC(=O)[C@@H](NC(=O)[C@H](CC(=O)O)NC(=O)[C@H](CC(=O)O)NC(=O)[C@H](CCC(N)=O)NC(=O)[C@@H](NC(=O)[C@H](CCCCN)NC(=O)[C@H](CCC(N)=O)NC(=O)[C@@H](NC(=O)[C@@H]1CCCN1C(=O)[C@@H](N)C(C)C)[C@@H](C)CC)C(C)C)[C@@H](C)O)[C@@H](C)O)[C@@H](C)CC)[C@@H](C)O)[C@@H](C)CC)C(C)C)[C@@H](C)O)[C@@H](C)CC)C(=O)N[C@@H](CO)C(=O)N[C@@H](Cc1cnc[nH]1)C(=O)N[C@H](C(=O)N[C@@H](CCC(N)=O)C(=O)N[C@@H](CO)C(=O)N[C@H](C(=O)N[C@@H](CO)C(=O)N[C@@H](CO)C(=O)N[C@@H](CCCCN)C(=O)N[C@@H](CCC(N)=O)C(=O)N[C@@H](CCCCN)C(=O)O)C(C)C)[C@@H](C)O (H-VPIQKVQDDTKTLIKTIVTRINDISHTQSVSSKQK-OH)
[3]
  max response: 4.6%

## CCCn1c(C)nc2c(N(CCN(C)C)Cc3ccccc3)nc(C)nc21
[1]
  Potency: inactive

## Cc1noc(C)c1-c1nc(N2CCNCC2)c2ccccc2n1
[4]
  outcome: inactive

## COc1ccc(CNc2ncnc3ccc(-c4ccccc4CN(C)C)cc23)c(OC)c1
[5]
  activity change, negative = inhibition: 2.97% [at 2.29 µM]
[4]
  outcome: inactive

## Cc1ccccc1-c1nccc(Nc2ccc(F)cc2)n1
[6]
  outcome: inactive
[7]
  outcome: inactive

## FC(F)(F)c1ccccc1-c1nccc(N2CCNCC2)n1
[5]
  activity change, negative = inhibition: 37.4% [at 2.29 µM]

## COc1ccc(CNc2ncnc3ccc(-c4ccccc4OC)cc23)c(OC)c1
[5]
  Potency: 0.398 µM (active)

## CN1CCN(c2nc(-c3cccc(C#N)c3)nc3ccccc23)CC1
[4]
  outcome: inactive

## CN1CCN(c2nc(-c3ccc(N(C)C)cc3)nc3ccccc23)CC1
[5]
  activity change, negative = inhibition: 9.44% [at 2.29 µM]
[8]
  Potency: 3.16 µM (active)
[9]
  Potency: inactive
[4]
  outcome: inactive

## O=c1c(-c2ccc(F)cc2)nc2cnc(N3CCNCC3)nc2n1-c1ccccc1
[9]
  Potency: inactive

## c1cncc(-c2nc(N3CCNCC3)c3ccccc3n2)c1
[8]
  Potency: 7.94 µM (active)

## CN1CCN(c2ncc3nc(-c4ccccc4)c(=O)n(CCc4ccccc4)c3n2)CC1
[5]
  Potency: 3.16 µM (active)

## O=c1c(-c2ccccc2)nc2cnc(N3CCNCC3)nc2n1C1CC1
[5]
  Potency: 0.158 µM (active)

## Clc1ccccc1-c1nc(N2CCNCC2)c2ccccc2n1
[4]
  outcome: inactive

## COc1ccc(-c2nc3cnc(N4CCNCC4)nc3n(-c3ccc(OC)cc3)c2=O)cc1
[3]
  Potency: 25.1 µM (active)

## Cc1nc2cnc(N3CCNCC3)nc2n(Cc2ccc(F)cc2)c1=O
[9]
  Potency: inactive
[3]
  max response: 11.4%

## COc1ccc(-n2c(=O)cnc3cnc(N4CCNCC4)nc32)cc1
[3]
  max response: 4.18%

## CN(C)c1nccc(N(Cc2ccccc2)Cc2ccccc2)c1C#N
[3]
  max response: -2.77%

## CN1CCN(c2ncnc3ccc(-c4ccccc4Cl)cc23)CC1
[9]
  Potency: 3.98 µM (active)

## CCNc1ncc2nc(CCc3ccccc3)c(=O)n(-c3ccccc3)c2n1
[3]
  max response: 16.3%

## COCCn1c(=O)c(-c2cc(F)cc(F)c2)nc2cnc(N3CCNCC3)nc21
[5]
  Potency: 1.26 µM (active)

## COc1ccc(Oc2ncc3nc(-c4cc(F)cc(F)c4)c(=O)n(CCC#N)c3n2)cc1
[3]
  max response: -0.74%

## O=C(CCCN1C(=O)c2cccc3cccc(c23)C1=O)N1CCN(Cc2ccc3c(c2)OCO3)CC1
[3]
  max response: -13.9%
